# Compound activity: PubChem, National Center for Advancing Translational Sciences (NCATS)
# Compounds with a hit are over-represented: about 7.7% of the library has one in this group of screens.
# Sm TGR block: qHTS Assay for the Inhibitors of Schistosoma Mansoni Peroxiredoxins. Schistosoma mansoni thioredoxin glutathione reductase (TGR), Q962Y6. purified TGR, DTNB reduction, TNB absorbance 405 nm. Potency, µM (top dose mostly 114 µM), for inactives: at the top dose activity change, negative = inhibition, usual class: inhibitors. 360,000 tested, 3% active; also: potency is read from the fitted curve at half-maximal effect; nearly all actives have a fitted effect of over 60% in size
#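 TGR 20 nM + NADPH 100 uM (dispensed conc.), cpd preinc 15 min RT; start with NADPH (500 uM addition) then DTNB (15 mM addition). Kinetic TNB absorbance, 405 nm filter. Four-parameter Hill fit across titration.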
# Giardia FBPA inh: qHTS Assay for Inhibitors of Fructose-1,6-bisphosphate Aldolase from Giardia Lamblia | A8B2U2 | purified Giardia FBPA | Potency, µM (top dose mostly 59.6 µM), for the others: at the top dose activity, negative = inhibition, hits mostly inhibitors | 290,000 tested, 0.71% active | AID 2451, 2010; also: potency is read from the fitted curve at half-maximal effect; nearly all actives have a fitted effect of over 55% in size
# Target sequence (A8B2U2 whole entry, looked up): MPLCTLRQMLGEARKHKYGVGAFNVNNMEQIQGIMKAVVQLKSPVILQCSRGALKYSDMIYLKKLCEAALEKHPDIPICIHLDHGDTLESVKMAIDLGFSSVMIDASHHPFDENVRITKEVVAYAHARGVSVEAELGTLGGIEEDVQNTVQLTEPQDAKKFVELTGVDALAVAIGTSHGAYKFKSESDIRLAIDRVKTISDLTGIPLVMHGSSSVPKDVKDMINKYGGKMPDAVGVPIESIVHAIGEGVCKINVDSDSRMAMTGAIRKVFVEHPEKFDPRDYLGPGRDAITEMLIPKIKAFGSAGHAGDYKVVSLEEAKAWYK
#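 Giardia FBPA (40 nM reagent) was preincubated 10 min at RT with compound (up to 57.5 uM final), then substrate plus GAPDH/TPI/NAD/arsenate coupling system with diaphorase/resazurin was added; resorufin fluorescence (525/598 nm) was read after 20 min.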
# TbPYK inhibitor: qHTS of Trypanosoma Brucei Inhibitors; 410,000 tested, 0.12% active; Potency, µM (titrated, usually from 76.8 µM), for the others: at the top dose activity, negative = inhibition, most hits filed as inhibitors; TbPYK enzyme, Kinase-Glo Plus ATP luminescence, 45 min; also: potency is read from the fitted curve at half-maximal effect; nearly all actives have a fitted effect of over 50% in size
#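 Assay buffer: 50 mM TEA pH 7.2, 100 mM KCl, 10 mM MgCl2, 0.05% BSA, 0.01% Tween-20. Pyruvate kinase from T. brucei plus substrate met compound, then ADP (130 uM final). Luminescence was read post 45 min RT.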
# RE007 growth inh: qHTS Assay for Inhibitors of the HIV-1 protein Vpr; S. pombe RE007 Vpr strain, BacTiter-Glo ATP luminescence, 24 h; Potency, µM (doses to about 92.2 µM), for the others: at the top dose activity change, negative = less growth, usual class: inhibitors; 360,000 tested, 0.21% active; AID 651644, 2012; active = well fitted falling curve with a large enough effect; inconclusive = small, poorly fitted or top-dose-only effect; inactive = no such curve, though single readings can be large or run the other way; also: potency is read from the fitted curve at half-maximal effect; nearly all actives have a fitted effect of over 50% in size
#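 Fission yeast strain RE007, carrying one chromosomally integrated HIV-1 vpr copy, was seeded at OD 0.01 in PMG+AL medium with 23 nL pinned compound. After 24 h at 30 °C and 99% humidity, viability was read by BacTiter-Glo luminescence.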
# FMDV antiviral: High Throughput Screening for Foot and Mouth Disease Virus Antivirals. FMDV antiviral cell-based qHTS. Potency, µM (highest dose often 57.9 µM), inactives show at the top dose activity change, negative = inhibition, usual class: inhibitors. 410,000 tested, 1.2% active; calls by dose curve; tested in HEK293T cells; also: read-out not given here; potency is read from the fitted curve at half-maximal effect; nearly all actives have a fitted effect of over 45% in size
# HCMV inh: qHTS Assay for inhibitors of the human cytomegalovirus (HCMV); 410,000 tested, 4.5% active; activity change, negative = inhibition, % at 57.5 µM; HFF cells, HCMV-luciferase reporter, 72 h; active compounds read low; AID 1259415, 2018; in the data active = activity change below about -60%; inconclusive = no clear call, values can overlap the other calls; inactive = above about -39%
#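 Luciferase read-out from HCMV-luciferase-infected HFFs (MOI 1 PFU/cell) 72 h post infection at 37C; compounds added after 16 h cell attachment; activity normalized between buffer-only basal and Salinomycin (10uM) inhibitor controls.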
# The depositor's hits bear a star; ? = inconclusive; . = not tested or not shown; [ ] = dose if it differs, or a comment. Unless noted, calls follow the shape of the dose curve; as a rule, active = well fitted curve in the direction sought with a large enough effect; inconclusive = small, poorly fitted or top-dose-only effect, or another doubt; inactive = no such curve, though single readings can be large; an effect the other way counts as inactive or inconclusive. % is scaled to controls: 0 for no effect and ±100 for the full control effect.
SMILES,Sm TGR block,Giardia FBPA inh,TbPYK inhibitor,RE007 growth inh,FMDV antiviral,HCMV inh
O=C(NCC(c1ccc2c(c1)OCO2)N1CCOCC1)c1ccc(F)cc1 (stereo not given),-3%,.,-3%,.,11%,13
Cn1c(=O)c2c(nc(Oc3ccccc3)n2Cc2c(Cl)cccc2Cl)n(C)c1=O,-1%,.,-6%,.,-6%,2
CN(C)CCn1c(SCc2ccccc2C#N)nc2c(sc3ccccc32)c1=O,-7%,-8%,0%,-17%,-11%,-67*
Cc1ccc(S(=O)(=O)N/N=C\c2ccc([N+](=O)[O-])o2)cc1,20µM*,-16%,-17%,?,2%,?
Cc1ccc(C(=O)N[C@@H](C)CN2C3=NC[C@H](Cc4ccccc4)N3C[C@H]2Cc2ccc(O)cc2)cc1Br,?,-8%,0%,3%,-24%,.
CC(C)(C)OC(=O)N1C[C@@]23C[C@H](c4cccc(F)c4)[C@@H](C[C@@H]2S1(=O)=O)O3,.,.,.,.,.,5
Cc1ccc(S(=O)(=O)/N=C(\Sc2ccccc2)c2ccccc2)cc1,7.9µM*,3%,-15%,-18%,11%,34
CCCC[C@@H]1CN2[C@H](c3ccc(Br)cc3)[C@@H](C)CC[C@H]2C(=O)O1,.,-4%[12.9 µM],.,.,.,.
NC(=O)N1c2ccccc2C=Cc2ccccc21,9%,4%,-1%,?,-14%,-19
CC(=O)NC(CCC(N)=O)C(=O)O (stereo not given),.,.,3%,.,.,.
O=C(Nc1nc2n(n1)C(c1ccc(F)cc1)C=C(c1ccc(Cl)cc1)N2)c1ccco1 (stereo not given),0%,.,-11%,.,-27%,?
COc1ccc(OC)c(NC(=O)Cn2c(CCC(=O)O)ccc2-c2cccs2)c1,?,-6%,-3%,10%,-25%,19
COc1cc(/C=C/C(=O)OCC(=O)c2ccc(OC(F)F)cc2)ccc1O,.,.,-3%,-24%,32µM*,-37
O=C(NCc1cccc(F)c1)C1=Cc2cc(Br)ccc2OC1,6%,.,2%,.,17%,-19
Cc1cccc(C)c1Nc1c(-c2ccccn2)nc2c(C)cccn12,-8%,.,0%,.,-24%,-69*
COCCCOc1cc(C[C@@H](C[C@H](N)[C@@H](O)C[C@H](C(=O)NCC(C)(C)C(N)=O)C(C)C)C(C)C)ccc1OC,.,.,0%,.,.,.
NC1CCc2cc(O)c(O)cc2C1 (stereo not given),45µM*,-20%,?,3%,-29%,34
CCC(=O)Nc1cccc(C(=O)/C=C/c2cccs2)c1,.,4%,-4%,-15%,11%,-62*
Cc1ccc(C(=O)NC(=C(Cl)Cl)S(=O)(=O)c2ccc(C)cc2)cc1,18µM*,0%,-8%,7%,18µM*,-60*
O=C(c1ccc(CS(=O)c2ccccc2Cl)o1)N1CCN(c2cccc(C(F)(F)F)c2)CC1 (stereo not given),1%,.,2%,.,?,-96*
Cc1cc(Nc2ccccc2F)n2nc(Cc3ccc(Cl)cc3)nc2n1,0%,.,-8%,.,-1%,-36
COc1ccccc1NC(=S)N(Cc1ccccn1)Cc1ccccc1Cl,18%,-3%,7%,-10%,26%,-63*
COc1ccccc1N1C(=O)NC(=O)/C(=C/c2ccc3c(c2)Cc2ccccc2-3)C1=O,32µM*,-7%,-15%,-25%,-12%,16
Cc1ccc(CNC(=O)CN2C(=O)COc3ccc(S(=O)(=O)N4CCCCC4)cc32)o1,25µM*,4%,-2%,13%,-4%,?
Cc1ccc(NC(CNS(=O)(=O)c2ccc(Cl)cc2)c2ccccc2)cc1 (stereo not given),-3%,-4%,2%,-16%,-12%,-80*
SMILES,Sm TGR block,Giardia FBPA inh,TbPYK inhibitor,RE007 growth inh,FMDV antiviral,HCMV inh
CN(c1ccccc1)S(=O)(=O)c1cccc(NC(=O)c2cc(=O)c3ccccc3o2)c1,-1%,-13%,0%,4%,32µM*,-66*
CCC1CC=CC2C1C(=O)N(Cc1ccccc1)C2c1ccc(C(F)(F)F)cc1 (stereo not given),.,-8%,.,.,.,.
CCOC(=O)C1CCN(CCC(=O)Nc2ccc(C)c(C)c2)CC1,9%,6%,-7%,0%,-7%,-67*
CCCCCCCc1cc2c(cn1)C(=O)C(C)(OC(C)=O)C(O)=C2Cl (stereo not given),.,-6%,.,.,.,.
O=C(COc1ccc2ccccc2c1)Nc1ccncc1,14%,4%,4%,?,-13%,-100*
O=S(=O)(c1ccc(Cl)cc1)N1CCN(c2ncnc3sccc23)CC1,.,.,21%,5%,14µM*,-69*
COc1cc(-c2noc(CSc3nc(-c4ccccc4)cc(=O)[nH]3)n2)cc(OC)c1OC,-1%,.,-2%[15.4 µM],.,-9%,0
C=CC1=C[C@@H](O)C2OC2C12OCCCO2 (stereo not given in full),.,-2%[12.9 µM],.,.,.,.
COc1cc(OC)c(NC(=O)c2ccccc2F)cc1Cl,10%,0%,2%,0%,36%,-3
COc1ccc(Cl)cc1NC(=O)c1c(C(=O)Nc2cccc(C)c2C)sc2nc(C)cc(=O)n12,-3%,.,-15%,.,-15%,0
Cc1ccc(Cn2nnc3c(=O)n(CC(=O)OCc4ccccc4)cnc32)cc1,-20%,4%,8%,10%,-15%,38
Cc1ccc(N(Cc2ccco2)C(=O)c2cccc(S(=O)(=O)N(C)C)c2)cc1,-28%,-5%,2%,-30%,17%,-27
CCN(c1ccccc1)S(=O)(=O)c1ccc(NC(=O)c2nc(S(C)(=O)=O)ncc2Cl)cc1,0.4µM*,.,35%,5%,28µM*,-100*
COc1ccccc1NC(=O)CSC1CC(=O)N(c2ccc3c(c2)OCO3)C1=O (stereo not given),13µM*,1%,0%,-5%,-21%,-17
Cc1nonc1NCn1nnc2ccccc21,35µM*,0%,-1%,17%,-11%,-30
COc1ccc(-c2csc(N(CC3CCCO3)C(=O)c3cccs3)n2)cc1 (stereo not given),4%,0%,3%,34%,?,20
COc1ccc2ncn(-c3ccccc3)c2c1,4%,-3%,4%,6%,10%,?
